# Dicer processing = blocks human Dicer maturation of pre-miR-21 | Q9UPY3 | cat-ELCCA pre-miR-21 Dicer processing, chemiluminescence; stronger effect = higher value | z-score at 25 µM | actives 6% (n = 47,000) | AID 1347074; in the data active = z-score above about 3, passing the limit was not always enough;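 also: plate controls were vehicle for no effect and no enzyme for full effect; higher signal means more uncleaved substrate so more Dicer inhibition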
# * hit, by the source's call. This is one part of a sample in which hits are shown more often than they occur.
SMILES,Dicer processing
Cc1nn(C)c(Oc2ccc(C(C)(C)C)cc2)c1[N+](=O)[O-],-1.41
O=C(C1=C(O)C(=O)N(CCCn2ccnc2)C1c1cccnc1)c1cccs1 (stereo unspecified),3.06*
C=CCOC(=O)C1=C(C)NC2=C(C(=O)CC(C)(C)C2)C1c1ccc(O)c(OC)c1 (stereo unspecified),-0.4
Nc1nc2nc(-c3cccc(Br)c3)cc(C(F)(F)F)n2n1,4.87*
N/C(Cc1cc(Cl)cc(Cl)c1)=N\O,0.57
CS(=O)(=O)c1ccc2nc(NC(=O)Cc3ccc(Br)cc3)sc2c1,5.28*
Cc1ccsc1CNC(=O)CSCC(=O)O,-0.96
C=CCSc1nnnn1-c1ccc(OC(=O)C=C(C)C)cc1,-0.89
N#Cc1nc(COc2ccc(Br)cc2)oc1NCCc1ccccc1,2.78
O=C(N/N=C1/CCCc2occc21)c1ccc([N+](=O)[O-])cc1,0.39
CCC(=O)N1c2cc(C)c(C)cc2C(=C2SC(C(=O)OC)=C(C(=O)OC)S2)C(=S)C1(C)C,2.74
COC(=O)c1csc(S(=O)(=O)NC2CCCCNC2=O)c1OC (stereo unspecified),3.98*
O=C(CSC1=NCCCCC1)c1ccc([N+](=O)[O-])cc1,-2.07
CCOC(=O)c1ccc2[nH]cc(C(=O)OCC)c(=O)c2c1,-0.16
Cc1ccc(-c2nnc3c4ccccc4c(C)nn23)cc1S(=O)(=O)N1CCCCC1,1.37
O=c1nc(Nc2ccccc2)c2ccccc2[nH]1,1.55
CCOc1cccc(C(Nc2ccccn2)c2ccc3ccc(C)nc3c2O)c1 (stereo unspecified),-0.34
Cc1cc2ncc(-c3ccccc3)nc2cc1C,5.81*
COc1ccc(C(O)c2nccn2C)cc1OC (stereo unspecified),3.51*
CCOC(=O)Oc1ccc2c(=O)c(Oc3cc(C)cc(C)c3)coc2c1,0.12
COc1ccc(N2C(=O)CC(N3CCN(c4ccc(F)cc4)CC3)C2=O)cc1 (stereo unspecified),0.06
CCCSc1nnc2c(n1)OC(/C=C/c1ccc([N+](=O)[O-])o1)Nc1ccccc1-2 (stereo unspecified),3.48*
COc1ccc(CNCc2cc(Br)ccc2OC)cc1,2.19
COc1ccc(OCc2nc(C#N)c(N3CCC(C(N)=O)CC3)o2)cc1,1.16
Cc1ccc(C2=NN3C(C2)c2ccccc2OC3c2ccc(F)cc2)o1 (stereo unspecified),2.06
SMILES,Dicer processing
O=C1CC(c2ccccc2)CC2=C1C(c1ccc(O)cc1)Nc1ccccc1N2 (stereo unspecified),0.27
CCOC(=O)c1cc(C(N)=S)c(C)nc1C(F)(F)F,-1.12
COC(=O)c1cc(NC(=O)NC(=O)c2c(Cl)cccc2Cl)ccc1OCS(=O)(=O)c1ccc(Cl)cc1,0.45
CC(=O)ON1C(=O)c2cccc3cccc(c23)C1=O,1.23
COc1ccc(Nc2ncnc3ccccc23)cc1,6.18
CCOC(=O)/C(C#N)=C/c1ccccc1Cl,-1.22
CCOC(=O)c1sc(SC(C)CC)c(C#N)c1-c1ccc(Cl)cc1 (stereo unspecified),0.13
O=C(COC(=O)c1cc2ccccc2cc1OC(=O)c1ccc(Cl)cc1)c1ccccc1,-0.71
O=C1Nc2ccc(S(=O)(=O)Nc3ccc(O)c(-c4c(O)ccc5ccccc45)c3)c3cccc1c23,10.7
COC(=O)c1c(NC(=O)CCCC(=O)O)sc2c1CCC2,4.35*
CCOC(=O)Cn1c(-c2ccccn2)nc2ccccc21,-0.59
CNC(=S)NNC(=O)c1ccc(Cl)cc1Cl,-1.56
COC(=O)C1=CC=C(c2ccc(OC)cc2)SC1,-0.72
O=C(CSc1nnc(-c2ccccc2)o1)OCc1ccccc1,3.44*
CS(=O)(=N/C=C(\C#N)C(=O)c1cccs1)c1ccc(Cl)cc1 (stereo unspecified),-0.01
O=C(O)CCSc1nc2ccccc2n1Cc1ccccc1,1.4
NC(=O)CSc1nnnn1-c1ccccc1,4.88*
CCOC(=O)C1=NN(c2ccc(C)cc2)C2C(=O)N(c3ccc(Br)cc3)C(=O)C12 (stereo unspecified),1.16
N#C/C(=C\Nc1ccc(C(F)(F)F)cc1Cl)C(=O)c1ccsc1,0.64
O=C(Nc1ccc(Cl)cc1)OC(CSc1ccccn1)CSc1ccccn1,0.12
Cn1c2ccccc2n2nc(CCC(=O)O)c(=O)nc12,2.09
O=C(C1CC(c2ccc(Cl)cc2)=NO1)N1CCCCC1 (stereo unspecified),-1.57
CC(=O)Nc1ccc(S(=O)(=O)Nc2nc(C)cc(C)n2)cc1,-1.65
O=C1C2C3c4ccccc4C(CO)(c4ccccc43)C2C(=O)N1c1ccccc1Cl (stereo unspecified),0.88
Cc1ccc(NC(=S)N2CCCc3ccccc32)c(C)c1,0.86
CCCCCOc1ccc(C2C(C(=O)OCC)=C(C)N=C3SCCC(=O)N32)cc1OC (stereo unspecified),0.73
Cc1cc(C)c2nc(NCc3ccccc3O)sc2c1,2.9
Cc1ccc(C2Nn3c(nnc3-c3ccccc3)SC2C(=O)N2CCCCC2C)cc1 (stereo unspecified),3*
CCCOc1ccc(Oc2nc(NCC)cc(NC(C)(C)C)n2)nn1,0.84

# Assay outcomes: PubChem, Center for Chemical Genomics, University of Michigan
